Laboratory results reported in PubChem BioAssay (NCATS).
“And” between values parts separate entries of the source, which are not always exact repeats. Identical values can stand only once. Inconclusive results are not listed. A call without a number means that no potency is given here. Values without a mark were called inactive. The source made the active and inactive calls. The call rests on the fitted dose curve; in most records, active means well fitted curve in the direction sought with a large enough effect; inconclusive means small, poorly fitted or top-dose-only effect, or another doubt; inactive means no such curve, though single readings can be large; an effect the other way counts as inactive or inconclusive.

Legend:
[1] = biological target: Cellular tumor antigen p53 (Homo sapiens) (UniProt P04637); test: Primary qHTS for small molecule compounds that upregulate eGFP-tagged delta133p53alpha (in N-terminal) cells. (AID 2060322); conditions: NCI-H358 eGFP-delta133p53alpha fluorescence, 24 h; activation: hits give high values; further: nearly all actives have a fitted effect of over 75% in size; further: potency means the concentration at half of the fitted maximal effect;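 on activation: cells pre-induced with doxycycline then dosed without doxycycline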
Cellular tumor antigen p53 (Homo sapiens), sequence (P04637 whole entry, looked up): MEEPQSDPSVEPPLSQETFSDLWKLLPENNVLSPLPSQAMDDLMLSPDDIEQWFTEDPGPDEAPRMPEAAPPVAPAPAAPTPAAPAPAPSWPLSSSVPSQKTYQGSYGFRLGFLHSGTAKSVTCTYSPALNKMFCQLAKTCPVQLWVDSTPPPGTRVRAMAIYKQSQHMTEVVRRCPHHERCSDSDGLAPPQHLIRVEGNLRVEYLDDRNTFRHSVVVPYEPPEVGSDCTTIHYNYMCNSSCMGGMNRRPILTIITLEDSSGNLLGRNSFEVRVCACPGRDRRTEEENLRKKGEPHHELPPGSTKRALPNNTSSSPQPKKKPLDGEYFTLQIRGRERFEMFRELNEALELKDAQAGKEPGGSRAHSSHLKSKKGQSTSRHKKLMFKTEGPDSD
Method in brief: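 NCI-H358 cells pre-induced 24 h with 10 ng/ml doxycycline for eGFP-delta133p53alpha, plated dox-free and exposed 24 h at 37C to titrated compounds. Fixed, Hoechst-stained; gated GFP peak intensity by laser scanning cytometry, normalized to DMSO (0%) and 57.5 uM 5-azacytidine (100%).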

[2] = biological target: Aldehyde dehydrogenase, mitochondrial (Homo sapiens) (UniProt P05091); test: qHTS for Inhibitors of the Aldehyde Dehydrogenase Family (ALDH2) Primary screen (AID 2061308); conditions: ALDH2 enzyme inhibition qHTS, 1536-well; series mostly up to 56 µM; further: nearly all actives have a fitted effect of over 55% in size
[3] = biological target: Retinaldehyde dehydrogenase 3 (Homo sapiens) (UniProt P47895); test: qHTS for Inhibitors of the Aldehyde Dehydrogenase Family (ALDH1A3) Primary screen (AID 2061315); conditions: ALDH inhibition qHTS; series mostly up to 56 µM
[4] = BET inhibitor-based combinations targeting novel dependencies in MECOM-rearranged (r) AML: SET-2 cell line (AID 2202231); conditions: SET-2 AML cells viability, CellTiter-Glo luminescence, 48 h; viability: hits give low values, concentration not given here; further: nearly all actives have a fitted effect of over 35% in size; further: potency means the concentration at half of the fitted maximal effect
Method in brief: (§1)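 Here, 11-point titrations of each agent were applied to 500 seeded cells and incubated 48 hr; CellTiter-Glo signal, scaled against DMSO and empty wells, was integrated as AUC, then Z-scored within the individual line.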

[5] = BET inhibitor-based combinations targeting novel dependencies in MECOM-rearranged (r) AML: OCI-AML3 cell line (AID 2202232); conditions: CellTiter-Glo luminescence, 48 h; Potency: OCI-AML3 viability; series mostly up to 46 µM; further: nearly all actives have a fitted effect of over 35% in size; further: potency means the concentration at half of the fitted maximal effect
Method in brief: as §1

[6] = BET inhibitor-based combinations targeting novel dependencies in MECOM-rearranged (r) AML: MV-4-11 cell line (AID 2202233); conditions: MV-4-11 AML viability, CellTiter-Glo luminescence, 48 h; series mostly up to 46 µM; further: nearly all actives have a fitted effect of over 45% in size; further: potency means the concentration at half of the fitted maximal effect
Method in brief: (§2)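 Normalized to DMSO and empty-well controls, the luminescence data from CellTiter-Glo after 48 hr drug exposure were fitted across 11 concentrations. Reported metrics are area under the dose-response curve and its Z-transformed form.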

[7] = BET inhibitor-based combinations targeting novel dependencies in MECOM-rearranged (r) AML: AML-191 cell line (AID 2202236; further: nearly all actives have a fitted effect of over 35% in size; further: potency means the concentration at half of the fitted maximal effect); conditions: AML-191 viability, CellTiter-Glo luminescence, 48 h; series mostly up to 46 µM
Method in brief: as §1

[8] = BET inhibitor-based combinations targeting novel dependencies in MECOM-rearranged (r) AML: UCSD-AML1 cell line (AID 2202235); conditions: UCSD-AML1 AML cells viability, CellTiter-Glo, 48 h; series mostly up to 46 µM; further: nearly all actives have a fitted effect of over 40% in size; further: potency means the concentration at half of the fitted maximal effect
Method in brief: as §2

[9] = BET inhibitor-based combinations targeting novel dependencies in MECOM-rearranged (r) AML: AML-194 cell line (AID 2202237; further: nearly all actives have a fitted effect of over 40% in size; further: potency means the concentration at half of the fitted maximal effect); conditions: AML-194 (MECOM-r AML) viability, CellTiter-Glo, 48 h; series mostly up to 46 µM
Method in brief: as §1

[10] = BET inhibitor-based combinations targeting novel dependencies in MECOM-rearranged (r) AML: HNT-34 cell line (AID 2202234); conditions: HNT-34 AML viability, CellTiter-Glo luminescence, 48 h; series mostly up to 46 µM; further: nearly all actives have a fitted effect of over 35% in size; further: potency means the concentration at half of the fitted maximal effect
Method in brief: as §2

SMILES | Potency [1] | Potency [2] | Potency [3] | viability [4] [%] | Potency [5] | Potency [6] | Potency [7] | activation [1] | Potency [4] | Potency [8] | Potency [9] | Potency [10]
NCCOc1cc(C(=O)Nc2cc(OCCN)c3ccccc3n2)nc(C(=O)Nc2cc(OCCN)c3ccccc3n2)c1 | 0.193 µM (active) | inactive | inactive | 78 | inactive | 16.6 µM (active) | inactive |  |  |  |  | 
CN1CCN(c2ccc(OC(F)(F)F)c(Nc3ncc4c(n3)-c3c(c(C(N)=O)nn3CCO)CC4)c2)CC1 |  | inactive | inactive |  | 0.059 µM (active) | 0.0934 µM (active) | 0.132 µM (active) | 85.7% | 0.186 µM (active) | 0.118 µM (active) | 0.332 µM (active) | 
COC(=O)c1ccc2c(C(=Nc3ccc(N(C)C(=O)CN4CCN(C)CC4)cc3)c3ccccc3)c(O)[nH]c2c1 |  | inactive | inactive |  | 10.5 µM (active) | 0.166 µM (active) | 5.25 µM (active) | 5.68% | 11.8 µM (active) | 5.25 µM (active) | 5.25 µM (active) | 
Nc1ccc(C(=O)Nc2cccc(-c3nc(N4CCOCC4)c4oc5ncccc5c4n3)c2)cn1 |  | inactive | inactive |  | 9.34 µM (active) |  | 9.34 µM (active) | 2.12% | 16.6 µM (active) | 9.34 µM (active) | 8.33 µM (active) | 14.8 µM (active)
NC(=O)c1ccc(N(C(N)=O)c2c(F)cccc2F)nc1-c1ccc(F)cc1F |  | inactive | inactive | 106 |  | inactive | inactive | 24.3% and 1.79% |  | inactive |  | inactive
Cc1cnc(-c2cc(N3CCN(C(=O)CCS(C)(=O)=O)CC3)ncc2Cl)c(C)c1 |  | inactive | inactive | 112 | inactive |  | inactive | 20.4% and -10.5% |  | inactive | inactive | inactive
Cc1ccccc1C(=O)Nc1ccc(C(=O)N2CCCC(O)c3cc(Cl)ccc32)c(C)c1 (configuration not stated) |  | inactive | inactive | 88.6 | inactive |  | inactive | 0.83% |  | inactive | inactive | inactive
CC1=C(C(=O)Nc2cc3cn[nH]c3cc2F)C(c2ccc(C(F)(F)F)cc2)CC(=O)N1 (configuration not stated) |  | inactive | inactive | 110 | 2.95 µM (active) |  |  | -14.3% and -24.1% |  |  | inactive | 
CCc1ccc(C(=O)Nc2cc(CN3CCN(C)CC3)cc(C(F)(F)F)c2)cc1C#Cc1cnc2ccnn2c1 | 19 µM (active) | inactive | inactive |  | 10.5 µM (active) |  | 5.9 µM (active) |  | 14.8 µM (active) | 9.34 µM (active) | 5.9 µM (active) | 1.86 µM (active)
Cc1ccn(-c2ccc(-c3ncco3)cc2)c(=O)c1-c1ccc2nc(N)ncc2c1 |  | inactive | inactive | 114 |  | 6.61 µM (active) |  | 28.6% |  |  |  | 0.372 µM (active)
CN(C)C(=O)c1ccc(S(=O)(=O)c2ccc(NC(=O)[C@@](C)(O)C(F)(F)F)c(Cl)c2)cc1 |  | inactive | inactive |  |  | 4.68 µM (active) |  | 17.9% and -11.6% | 7.42 µM (active) |  |  | 
O=c1ccn([C@@H]2O[C@H](CO)[C@@H](O)[C@H]2O)c(=O)[nH]1 |  | inactive | inactive | 115 | inactive |  | inactive | 10.3% |  | inactive | inactive | 
CC#CC(=O)N1CCC[C@H]1c1nc(-c2ccc(C(=O)Nc3ccccn3)cc2)c2c(N)nccn12 |  | inactive | inactive | 96.5 | inactive |  |  | 15.7% |  | inactive | inactive | 
N#CN1CCC[C@@H](n2nc(-c3ccc(Oc4ccc(F)cc4F)cc3)c(C(N)=O)c2N)C1 |  | inactive | inactive | 107 | 10.5 µM (active) |  |  | -16.1% |  |  | inactive | 
CCC(=O)N[C@H]1CC[C@H](C(=O)N(C)c2ccc(-c3nc4ccccc4o3)cc2)C1 |  | inactive | inactive | 98.9 | 18.6 µM (active) |  | 20.9 µM (active) | 18% |  | inactive |  | 
CC(=O)Nc1ccc(C(=O)Nc2ccccc2N)cc1 |  | inactive | inactive |  | 16.6 µM (active) |  | 18.6 µM (active) | 3% and -4.47% | 7.42 µM (active) | 10.5 µM (active) | 18.6 µM (active) | 11.8 µM (active)
Cc1c(F)cc(C(=O)NC2CC2)cc1-c1c(F)cn2c(C(C)(C)C)nnc2c1F |  | inactive | inactive | 104 | inactive |  | inactive | -8.93% |  | inactive | inactive | 
NC(=O)c1cccc(-c2cc(Nc3ccc(OC(F)(F)F)cc3)ncn2)c1 |  | inactive | inactive |  |  | 16.6 µM (active) |  | -25.2% and 10.7% | 20.9 µM (active) |  |  | 1.86 µM (active)

SMILES | Potency [1] | Potency [2] | Potency [3] | viability [4] [%] | Potency [5] | Potency [6] | Potency [7] | activation [1] | Potency [4] | Potency [8] | Potency [9] | Potency [10]
CC[C@@H]1C(=O)N(C)c2cnc(Nc3ccc(C(=O)NC4CCC(N5CCN(CC6CC6)CC5)CC4)cc3OC)nc2N1C(C)C (some centres not stated) |  | inactive | inactive |  | 0.059 µM (active) |  | 0.166 µM (active) | -21.7% | 0.148 µM (active) |  | 0.0934 µM (active) | 
c1cncc(CN2CCC(n3ncc4c(N5CCOCC5)nc(-c5ccc6[nH]ccc6c5)nc43)CC2)c1 |  | inactive | inactive |  |  | 3.72 µM (active) |  | -11.7% and 12.5% | 3.72 µM (active) | 0.833 µM (active) |  | 2.95 µM (active)
Cc1cccc(CC(=O)N2CCc3c2ccc(-c2cn(C)c4ncnc(N)c24)c3F)n1 |  | inactive | inactive |  |  | 5.9 µM (active) |  | 0.893% | 5.9 µM (active) |  |  | 4.17 µM (active)
CCS(=O)(=O)N1CCC([C@@H](C)n2c(C)c(C(=O)NCc3c(OC)cc(C)[nH]c3=O)c3ccccc32)CC1 |  | inactive | inactive | 115 | 5.9 µM (active) |  | inactive | 7.16% |  | inactive | inactive | 
Cc1c(C(=O)N2CCOc3ccc(-c4ccc(N)nc4)cc3C2)ccc(S(C)(=O)=O)c1F | 26.9 µM (active) | inactive | inactive |  |  | 6.61 µM (active) | 1.86 µM (active) |  | 13.2 µM (active) | 0.742 µM (active) |  | 2.95 µM (active)
Cc1cc(Nc2cc(CN3CCOCC3)c3nc(C)c(Cc4ccc(Cl)cc4F)n3n2)n[nH]1 | 27.3 µM (active) | inactive | inactive |  |  | 0.235 µM (active) | 0.742 µM (active) |  | 2.63 µM (active) | 2.35 µM (active) |  | 2.35 µM (active)
COc1ncc(-c2ccc3c(Nc4cc(Oc5cc(F)cc(F)c5)cc(C(=O)O)c4)c(S(=O)(=O)NC4CC4)cnc3c2)c(OC)n1 |  | inactive | inactive | 110 | inactive |  | inactive | -3.34% |  | inactive | inactive | inactive
CNc1nc(Nc2ccc(C(=O)N3CCOCC3)cc2OC)ncc1Cl |  | inactive | inactive | 93.5 | inactive |  | inactive | -0.44% and -2.68% |  |  | inactive | 
N#C[C@@H]1C[C@@H]2C[C@@H]2N1C(=O)[C@@H](N)C12CC3CC(CC(O)(C3)C1)C2 |  | inactive | inactive | 110 | inactive |  |  | -3% |  |  | 14.8 µM (active) | inactive
c1ccc2c(Oc3nc(Nc4ccc(N5CCOCC5)cc4)c4ncn(C5CCCCC5)c4n3)cccc2c1 |  | inactive | inactive | 101 | inactive |  | inactive | 9.2% and -7.64% |  | inactive | inactive | 
C[C@@H]1CN(Cc2ccc(F)cc2)[C@@H](C)CN1C(=O)c1cc2c(C(=O)C(=O)N(C)C)cn(C)c2cc1Cl |  | inactive | inactive | 94.6 | inactive |  |  | 10.3% and -3.57% |  | inactive | inactive | 
CCCCOC(=O)NS(=O)(=O)c1sc(CC(C)C)cc1-c1ccc(Cn2ccnc2)cc1 |  | inactive | inactive | 80.2 | inactive |  |  | 6.25% |  | inactive | inactive | 
CN1C(=O)C(Cc2c[nH]c3ccccc23)NC1=S (configuration not stated) |  | inactive | inactive | 99.6 | inactive |  | inactive | 23.7% |  |  | inactive | inactive
CC[C@H](NC(=O)[C@H](CS(=O)(=O)CC1CC1)N[C@@H](c1ccc(F)cc1)C(F)(F)F)C(=O)C(=O)NC1CC1 |  | inactive | inactive | 112 | inactive |  | inactive | 21.7% |  | inactive | inactive | inactive
COc1cc2ncnc(Oc3cccc(NC(=O)Nc4cc(C(C)(C)C(F)(F)F)on4)c3)c2cc1OC | 23.9 µM (active) | inactive | inactive | 104 |  | 0.662 µM (active) |  |  |  |  |  | 
CC1=C(CO)C(=O)O[C@@H]([C@@H](C)[C@H]2CC[C@H]3[C@@H]4C[C@H]5O[C@]56[C@@H](O)C=CC(=O)[C@]6(C)[C@H]4CC[C@]23C)C1 | 1.47 µM (active) | inactive | inactive |  | 0.742 µM (active) |  | 0.372 µM (active) |  | 0.59 µM (active) |  | 0.372 µM (active) | 0.118 µM (active)
Cc1cnc(-c2cnc(NCCNc3ccc(C#N)cn3)nc2-c2ccc(Cl)cc2Cl)[nH]1 |  | inactive | inactive |  | inactive |  |  | 9% | 14.8 µM (active) | inactive | inactive | 
CNC(=O)c1ccc2cc(C3(O)CCn4cncc43)ccc2c1 (configuration not stated) |  | inactive | inactive | 115 | inactive |  | inactive | -1.49% and -0.893% |  | inactive | inactive | inactive
